Screens (PubChem)
Shown are actives, neighbours in structure and some others; about 1.1% of the full set was active somewhere.
SRC2 inh – inhibition of GAL4-SRC2 driven luciferase reporter, primary screen, SRC2 inhibitor project, cell-based, luminescence | AID 651957, 2012 | inhibition, % at 9 µM | Nuclear receptor coactivator 2 (Homo sapiens), Q15596 | HEK293 GAL4-SRC2 luciferase reporter | hit rate 0.17% among 370,000;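 active means inhibition above the mean inhibition of all tested compounds plus 3 SD, set per campaign, cut at about 52% in these data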
NR2F2 inh – NR2F2 transcriptional activity inhibitors, primary screen, cell-based, luciferase reporter, HEK293T, luminescence; hit rate 0.7% among 370,000; HEK293T NGFI-A luciferase reporter; COUP transcription factor 2 (Homo sapiens), P24468; inhibition, % at 8.6 µM;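 active means inhibition above a per-plate cutoff, mean inhibition of test wells between control levels plus 3 SD, cut at about 38% in these data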;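 further: cells cotransfected with COUP-TFII expression vector driving the NGFI-A reporter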
SRC3 inh – SRC3 coactivator transcriptional activity inhibitors, primary screen, cell-based, luminescence; hit rate 0.17% among 360,000; HEK293 GAL4-SRC3 luciferase reporter; inhibition, % at 3.6 µM;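 active means inhibition above a per-campaign cutoff, the mean of all compounds plus 3 SD, cut at about 60% in these data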;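 further: higher means less SRC3-driven luciferase light from the GAL4 reporter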
GalR3 antagonist – GalR3 antagonists in HEK293 cells, primary screen, cell-based, fluorescence readout | Galanin receptor type 3 (Homo sapiens), O60755 | HEK293 GalR3-CNG cAMP membrane potential fluorescence; galR3 body fused to GalR1 C-terminus | inhibition, % at 3 µM | hit rate 0.44% among 360,000;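 active means inhibition above the screen-wide average plus 3 SD, cut at about 13% in these data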;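 further: forskolin and galanin both at EC90 stimulate the cells; cAMP rise reported by CNG channel membrane potential dye signal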
LRH-1 inv ag – LRH-1 (NR5A2) inverse agonists, primary screen, cell-based, luminescence, HEK293T, StAR-luciferase reporter. Nuclear receptor subfamily 5 group A member 2 (Homo sapiens), O00482. hit rate 0.13% among 360,000. AID 602396, 2012. inhibition, % at 3.6 µM. LRH-1 transfected, 24 h;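 active means inhibition above the mean inhibition of all tested compounds plus 3 SD, cut at about 73% in these data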
NCOA1 inh – SRC1 coactivator transcriptional activity inhibitors, primary screen, cell-based, luminescence | Nuclear receptor coactivator 1 (Homo sapiens), Q15788 | HEK293 GAL4-SRC1 luciferase reporter | inhibition, % at 3.6 µM | hit rate 0.12% among 360,000;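 active means inhibition above the campaign mean plus 3 SD, with each screening campaign given its own cutoff, cut at about 60% in these data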
Numbers stand for hits; n = inactive; x = no result given.

SMILES | SRC2 inh | NR2F2 inh | SRC3 inh | GalR3 antagonist | LRH-1 inv ag | NCOA1 inh
CCCCOCCCNC(=O)C[C@@H]1C(=O)N2CCCC3=C2[C@@]1(C(=O)OC)CCCC3 | n | n | x | x | x | x
COc1ccc(-c2[nH]ncc2-c2ccc3c(c2)OCCO3)c(O)c1 | n | n | 65.0 | n | n | 67.2
COC(=O)[C@@]12CCCCC3=C1N(CCC3)C(=O)[C@H]2CC(=O)N1CCSCC1 | n | n | x | x | x | x
Cc1ccc(NC(=O)CCN2CCCCC2)cc1 | 59.3 | n | n | n | n | n
COC(=O)[C@]12C[C@H](CC(=O)NCCC(C)C)C(=O)N(Cc3ccco3)C1=C[C@H](C1CCCC1)O[C@@H]2C | n | n | x | x | x | x
Cc1cc(C)n2c(Nc3ccc4c(c3)OCCO4)c(-c3ccc(C)o3)nc2n1 | n | n | n | n | n | n
Cc1nc(S(=O)(=O)N(C)c2ccccc2)c(C#N)c(C)c1Cl | 54 | n | n | n | n | n
COc1cc(NS(=O)(=O)c2cc3[nH]c(=O)c(=O)[nH]c3cc2C)cc(OC)c1OC | n | n | n | n | n | n
NC(=S)N1OC[C@@H]2COc3ccc4ccccc4c3[C@@H]21 | 54 | n | n | n | n | n
Oc1c(C(Nc2cccc(C(F)(F)F)c2)c2cccnc2)ccc2cccnc12 (stereo unspecified) | n | n | n | n | n | n
COc1ccc(-n2ncc3c(N4CCCCC4)ncnc32)cc1 | x | x | 67 | x | n | 64
O=C(C=P(c1ccccc1)(c1ccccc1)c1ccccc1)c1ccccc1-c1ccccc1C(=O)C=P(c1ccccc1)(c1ccccc1)c1ccccc1 | n | 79.8 | 61.9 | 33.4 | 94.4 | n
S=C(NN=C1CCCCC1=NNC(=S)N1CCOCC1)N1CCOCC1 | n | n | x | n | x | x
COc1ccc2c(c1)-c1c(ssc1=S)C(C)(C)N2 | n | n | 66 | n | n | n
CC(=O)NC(c1ccc(C)cc1)c1cc(Cl)c2cccnc2c1O (stereo unspecified) | n | n | n | n | n | n
CCN(CC)C(=O)c1ccc2c(c1)NC(=O)C(C)(C)O2 | n | n | x | x | x | x
COc1cccc2c1C(=O)c1c(O)c3c(c(O)c1C2=O)C[C@@](O)(C(=O)CO)C[C@@H]3O[C@H]1C[C@H](N)[C@H](O)[C@H](C)O1 | n | n | n | n | 98 | n
CCCCC(=O)NC(c1ccccc1)c1ccc2cccnc2c1O (stereo unspecified) | n | n | 66 | n | 89 | n
CC1CCC2(CC1)CCC2NCc1ccc(Br)cc1 (stereo unspecified) | x | n | x | x | x | x
c1ccc2c(-c3ccc4nncn4c3)cncc2c1 | 55.3 | n | 61.9 | n | n | 63.9
Cc1ccc(OCCSCc2nc3ccccc3[nH]2)cc1 | n | n | n | 18 | n | n
C[C@H]1[C@@H](OC(=O)Nc2ccc(C#N)cc2)CC[C@@]23CCCN2C(=O)CCC[C@@H]13 | x | n | x | x | x | x
S=c1[nH]nc(-c2cc(-c3ccsc3)n[nH]2)n1-c1cccc2ccccc12 | n | n | n | n | n | n
Cc1nc(N2CCN(Cc3ccc(Cl)cc3)CC2)c2oc3ccccc3c2n1 | n | n | n | n | n | n
Cc1ccc2[nH]c3c(c2c1)CCCC3NC(=O)CCl (stereo unspecified) | x | x | 77 | x | 89 | 77
SMILES | SRC2 inh | NR2F2 inh | SRC3 inh | GalR3 antagonist | LRH-1 inv ag | NCOA1 inh
CCCN(CCC)c1ncnc2nc[nH]c12 | n | n | 65.3 | n | n | n
Oc1[nH]c2ccc(Br)cc2c1N=NC(=S)N1CCOCC1 | n | n | n | 13 | n | n
O=[N+]([O-])c1ccc(O)c(/C=N/Nc2ccc(Cl)nn2)c1 | n | n | 82 | n | n | 68
O=c1[nH]c(=O)n([C@H]2C[C@H](O)[C@@H](CO)O2)cc1C(F)(F)F | n | n | 65 | n | n | 77
Nc1cc2ccncc2c2ccccc12 | n | n | n | n | n | 66.6
CCOC(=O)N1CCN(C(=O)C[C@H]2C[C@@]3(C(=O)OC)C(=C[C@H](C(C)(C)C)O[C@@H]3C)N(Cc3cccc4ccccc34)C2=O)CC1 | n | n | x | x | x | x
O=C(O)CCC(=O)Nc1cccc(-c2csc(-c3ccccc3)n2)c1 | 52.5 | n | n | n | n | n
COc1ccc(CNc2ncc(-c3ccc(F)cc3)n2C)c2ccccc12 | 82 | n | n | n | n | n
CS(=O)(=O)c1nc(-c2ccccc2)cc(C(F)(F)F)n1 | n | n | n | 22.9 | n | n
CCOC(=O)[C@]12CCCCC/C=C\1N(CCc1ccc(Cl)cc1)C(=O)[C@H]2CC(=O)N1CCN(C(=O)c2ccco2)CC1 | n | n | x | x | x | x
CCOC(=O)C1(Cc2cccc(OC)c2)CCN(CC(O)CO)CC1 (stereo unspecified) | n | n | n | n | n | n
COCCCNC(=O)C[C@H]1C[C@@]2(C(=O)OC)C(=C[C@H](C(C)C)O[C@@H]2C2CC2)N(Cc2ccccc2)C1=O | n | n | x | n | x | x
Nc1nc(Cl)c(N)c(NCC2(CO)CC(CCc3ccccc3)C2)n1 (stereo unspecified) | n | 58.0 | n | n | n | n
CCCCNC(=O)C[C@@H]1C(=O)N2CCCC3=C2[C@@]1(C(=O)OCC)CCC3 | n | n | x | x | x | x
Cc1c(C)c2cccnc2c2ncccc12 | x | x | n | x | 86.7 | n
Cc1ccccc1N1CCN(S(=O)(=O)c2ccc3c(c2)oc(=O)n3C)CC1 | n | n | x | x | x | x
COc1cccc(C(=O)Nc2nc(-c3ccc(S(=O)(=O)N4CCOCC4)cc3)cs2)c1 | n | n | n | n | n | n
Cc1sc2ncnc(SCC(=O)N3CCC(c4noc5ccc(F)cc45)CC3)c2c1C | n | n | n | n | n | n
CCn1c(C)cc(C(=O)COC(=O)c2ccccc2[N+](=O)[O-])c1C | x | x | 93.0 | x | 95.2 | 93.2
COc1ccc(Nc2ncnc3ccc(Br)cc23)cc1OC | x | x | n | x | n | 61
CCOC(=O)CSc1nc2sc(C)c(C)c2c(=O)[nH]1 | n | n | n | n | n | n
Cc1nn(-c2ccccc2)c2sc(C(=O)NC3CCCCCCC3)cc12 | n | n | x | x | x | x
Cc1cccc(NC2=C/C(=N/S(=O)(=O)c3cccs3)c3ccccc3C2=O)c1 | n | n | n | n | n | n
CCCCCCn1c(=O)[nH]c2c(c1=O)CCC2 | n | n | n | n | n | n
Nc1ccc2oc(-c3cccc4ccccc34)nc2c1 | 55.4 | n | n | n | n | n
CC(C)n1cnc2c(NCc3ccccc3)cc(N[C@H](C)CO)cc21 | x | x | 92 | x | 90 | 89
Cn1c(/C(C#N)=C/c2ccc(-c3ccc(S(N)(=O)=O)cc3)o2)nc2ccccc21 | n | n | 68 | n | n | n
